In PubChem BioAssay (NCATS):
Inconclusive results are not listed. A number with no mark means an inactive call. The source made the active and inactive calls. The call rests on the fitted dose curve; in most records, active means well fitted cell-killing curve with a large enough effect; inconclusive means small, poorly fitted or top-dose-only effect, or effect the other way; inactive means no such curve, though single readings can be large or run the other way.

assay: Quantitative High-Throughput drug screen in 47 multiple myeloma cell lines against the NCATS MIPE library collection: JIM1_ECACC cell viability assay (AID 1918964); settings: JIM1 myeloma viability, CellTiter-Glo ATP luminescence, 48 h; series mostly up to 45.8 µM; viability (% of DMSO): at the top concentration
How it was run: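 Viability readout: CellTiter-Glo luminescence following 5 min room-temperature incubation with reagent. Prior exposure: 48 h, 37C, humidified 5% CO2, 500 cells per well.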
Potency means the concentration at half of the fitted maximal effect.

| SMILES | viability (% of DMSO) | Potency |
| --- | --- | --- |
| CC1CCN(c2cc(N3CCN(C)CC3)ccc2NC(=O)c2cc(C#N)c[nH]2)CC1 | 115% |  |
| COc1cc2nccc(Oc3ccc(NC(=O)Nc4ccc(F)cc4F)c(F)c3)c2cc1OC | 66.3% |  |
| CC[C@H](CC#N)OC(=O)N[C@@H](C)c1cccc(NC(=O)Nc2ccc(-c3cnco3)c(OC)c2)c1 |  | 13.2 µM (active) |
| COc1ccc(-c2nc3ccc(C4=NNC(=O)CC4C)cc3[nH]2)cc1 (stereo not drawn) | 104% |  |
| CC(C)CN(C[C@@H](O)[C@H](Cc1ccccc1)NC(=O)O[C@H]1CO[C@H]2OCC[C@H]21)S(=O)(=O)c1ccc(N)cc1 | 80.2% |  |
| COc1cc([C@H]2Oc3cc([C@H]4Oc5cc(O)cc(O)c5C(=O)[C@H]4O)ccc3O[C@H]2CO)ccc1O | 117% |  |
| CCN1C[C@H](C)n2c(c(O)c3c(=O)n(Cc4ccc(F)c(Cl)c4)nc(C(=O)NC)c32)C1=O | 96.5% |  |
| CCCCCOC(=O)Nc1nc(=O)n([C@@H]2O[C@H](C)[C@@H](O)C2O)cc1F (stereo partly drawn) | 69% |  |
| Clc1ccc(COC(Cn2ccnc2)c2ccc(Cl)cc2Cl)c(Cl)c1 (stereo not drawn) |  | 26.4 µM (active) |
| CN(C)c1ccc(-c2nc3ncc(Cl)c(N4CCN(CC(=O)Nc5nccs5)CC4)c3[nH]2)cc1 | 140% |  |
| CN1[C@H]2CC[C@H]1CC(OC(=O)c1c[nH]c3ccccc13)C2 (stereo partly drawn) | 123% |  |
| COc1cc(F)c(C(C)C)cc1-c1ccc(C(F)(F)F)cc1CN1C(=O)O[C@H](c2cc(C(F)(F)F)cc(C(F)(F)F)c2)[C@@H]1C | 97.3% |  |
| CC[C@H](C)C(=O)O[C@H]1C[C@H](O)C=C2C=C[C@H](C)[C@H](CC[C@@H](O)C[C@@H](O)CC(=O)O)[C@H]21 | 77% |  |
| O=C(CO)N1CCC(c2[nH]nc(-c3ccc(Cl)cc3)c2-c2ccncn2)CC1 | 97.8% |  |
| C#CCN(C)CC1=Cc2ccccc2Oc2ccccc21 | 93.4% |  |
| CC(C)(C)c1[nH]cnc1C=c1[nH]c(=O)c(=Cc2ccccc2)[nH]c1=O | 3.45% [at 92.2 µM] |  |

| SMILES | viability (% of DMSO) | Potency |
| --- | --- | --- |
| CN1CCN(c2cccc(Nc3nc4c(-c5ccc(S(C)(=O)=O)cc5)cccn4n3)c2)CC1 |  | 0.662 µM (active) |
| COc1ccc(-c2oc3c(CC=C(C)C)c(O)cc(O)c3c(=O)c2O)cc1 | 148% |  |
| CCCCCCCCCCCCCC(=O)N[C@H](CO)[C@H](O)c1ccc([N+](=O)[O-])cc1 |  | 14.8 µM (active) |
| CC(C)=CCCC(C)=CCCC(C)=CCCC(C)=CCCC(C)=CCCC(C)=CCCC(C)=CCCC(C)=CCCC(C)=CCO | 124% |  |
| C=CCc1cccc(C=NNC(=O)CN2CCN(Cc3ccccc3)CC2)c1O |  | 5.26 µM (active) |
| O=C(NC[C@H](O)CO)c1ccncc1Nc1ccc(I)cc1F |  | 2.35 µM (active) |
| CNC(=O)c1cc(COc2nnc(Nc3ccc(Cl)cc3)c3ccoc23)ccn1 | 111% |  |
| CC[C@H]1OC(=O)[C@H](C)[C@@H](O[C@H]2C[C@@](C)(OC)[C@@H](O)[C@H](C)O2)[C@H](C)[C@@H](O[C@@H]2O[C@H](C)C[C@H](N(C)C)[C@H]2O)[C@](C)(O)C[C@H](C)C(=NOCOCCOC)[C@H](C)[C@@H](O)[C@]1(C)O | 94.3% |  |
| COc1ccc(-c2cc(=O)c3c(O)cc(O[C@@H]4O[C@H](CO[C@@H]5O[C@@H](C)[C@H](O)[C@@H](O)[C@@H]5O)[C@@H](O)[C@H](O)[C@@H]4O)cc3o2)cc1O | 119% |  |
| CN[C@@H](C)[C@H]1[C@H](O)C[C@@]2(C)[C@@H]3CC[C@H]4C(C)(C)[C@@H](NC)CC[C@@]45C[C@@]35CC[C@]12C | 69.1% |  |
| CC1C(=O)OC2C(O)C34C5CC(C(C)(C)C)C36C(OC(=O)C6O)OC4(C(=O)O5)C12O (stereo not drawn) | 98.7% |  |
| Oc1cc(O)cc(C=Cc2ccc(O)c(O)c2)c1 |  | 16.6 µM (active) |
| Nc1ncnc2c1c(-c1cccc(OCc3ccccc3)c1)cn2C1CC(CN2CCC2)C1 (stereo not drawn) |  | 0.469 µM (active) |
| C=C[C@@H]1CN2CCC1C[C@@H]2C(O)c1ccnc2ccc(OC)cc12 (stereo partly drawn) | 142% |  |
| CCNC(=O)Nc1ccc(Oc2ncnc(N)c2C=NOC)cc1Cl |  | 2.64 µM (active) |
| CN[C@H]1[C@@H](O[C@@H]2[C@H](O[C@@H]3[C@@H](O)[C@@H](O)[C@@H](N=C(N)N)[C@@H](O)[C@@H]3N=C(N)N)O[C@H](C)[C@@]2(O)C=O)O[C@@H](CO)[C@@H](O)[C@H]1O | 127% [at 15.3 µM] |  |

assay: Quantitative High-Throughput drug screen in 47 multiple myeloma cell lines against the NCATS MIPE library collection: INA6_PLB cell viability assay (AID 1918965; further: nearly all actives have a fitted effect of over 55% in size); settings: INA6 myeloma viability, CellTiter-Glo ATP luminescence, 48 h; series mostly up to 45.8 µM; viability (% of control): at the top concentration
How it was run: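 CellTiter-Glo luminescence (ATP) after 48 h compound exposure, 37C/5% CO2; 500 cells/well; MIPE 4.0 approved/investigational drugs pinned in; DMSO = 100%, media only = 0% viability.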

| SMILES | Potency | viability (% of control) |
| --- | --- | --- |
| CC[C@H](CC#N)OC(=O)N[C@@H](C)c1cccc(NC(=O)Nc2ccc(-c3cnco3)c(OC)c2)c1 | 1.05 µM (active) |  |
| COc1cc([C@H]2Oc3cc([C@H]4Oc5cc(O)cc(O)c5C(=O)[C@H]4O)ccc3O[C@H]2CO)ccc1O | 13.2 µM (active) |  |
| CCN1C[C@H](C)n2c(c(O)c3c(=O)n(Cc4ccc(F)c(Cl)c4)nc(C(=O)NC)c32)C1=O |  | 139% |
| Clc1ccc(COC(Cn2ccnc2)c2ccc(Cl)cc2Cl)c(Cl)c1 (stereo not drawn) | 20.9 µM (active) |  |
| CN(C)c1ccc(-c2nc3ncc(Cl)c(N4CCN(CC(=O)Nc5nccs5)CC4)c3[nH]2)cc1 | 2.64 µM (active) |  |
| CN1[C@H]2CC[C@H]1CC(OC(=O)c1c[nH]c3ccccc13)C2 (stereo partly drawn) |  | 138% |
| CC[C@H](C)C(=O)O[C@H]1C[C@H](O)C=C2C=C[C@H](C)[C@H](CC[C@@H](O)C[C@@H](O)CC(=O)O)[C@H]21 |  | 124% |
| O=C(CO)N1CCC(c2[nH]nc(-c3ccc(Cl)cc3)c2-c2ccncn2)CC1 | 11.8 µM (active) |  |
| CN1CCN(c2cccc(Nc3nc4c(-c5ccc(S(C)(=O)=O)cc5)cccn4n3)c2)CC1 | 0.59 µM (active) |  |
| COc1ccc(-c2oc3c(CC=C(C)C)c(O)cc(O)c3c(=O)c2O)cc1 | 16.6 µM (active) |  |
| CCCCCCCCCCCCCC(=O)N[C@H](CO)[C@H](O)c1ccc([N+](=O)[O-])cc1 | 23.5 µM (active) |  |
| CC(C)=CCCC(C)=CCCC(C)=CCCC(C)=CCCC(C)=CCCC(C)=CCCC(C)=CCCC(C)=CCCC(C)=CCO |  | 188% |
| C=CCc1cccc(C=NNC(=O)CN2CCN(Cc3ccccc3)CC2)c1O | 14.8 µM (active) |  |
| O=C(NC[C@H](O)CO)c1ccncc1Nc1ccc(I)cc1F | 5.9 µM (active) |  |
| CNC(=O)c1cc(COc2nnc(Nc3ccc(Cl)cc3)c3ccoc23)ccn1 | 13.2 µM (active) |  |
| COc1ccc(-c2cc(=O)c3c(O)cc(O[C@@H]4O[C@H](CO[C@@H]5O[C@@H](C)[C@H](O)[C@@H](O)[C@@H]5O)[C@@H](O)[C@H](O)[C@@H]4O)cc3o2)cc1O | 26.4 µM (active) |  |
| CN[C@@H](C)[C@H]1[C@H](O)C[C@@]2(C)[C@@H]3CC[C@H]4C(C)(C)[C@@H](NC)CC[C@@]45C[C@@]35CC[C@]12C |  | 105% |
| CC1C(=O)OC2C(O)C34C5CC(C(C)(C)C)C36C(OC(=O)C6O)OC4(C(=O)O5)C12O (stereo not drawn) |  | 162% |
| Oc1cc(O)cc(C=Cc2ccc(O)c(O)c2)c1 | 2.96 µM (active) |  |
| Nc1ncnc2c1c(-c1cccc(OCc3ccccc3)c1)cn2C1CC(CN2CCC2)C1 (stereo not drawn) | 20.9 µM (active) |  |
| CN[C@H]1[C@@H](O[C@@H]2[C@H](O[C@@H]3[C@@H](O)[C@@H](O)[C@@H](N=C(N)N)[C@@H](O)[C@@H]3N=C(N)N)O[C@H](C)[C@@]2(O)C=O)O[C@@H](CO)[C@@H](O)[C@H]1O |  | 144% [at 15.3 µM] |
